# In publication PMC5540273 (PLoS ONE, 2017):
# Columns and labels:
# Conditions in all cases: concentration: 1 μM, replicates: in singlicate; n = 1
# NEK3 = system: NEK3
# NEK4 = system: NEK4
# NEK5 = system: NEK5
# NEK6 = system: NEK6
# NEK7 = system: NEK7
# NEK9 = system: NEK9
# NIK = system: T1, NIK
# T1 construct: gene MAP3K14
# NIM1 = system: T2, NIM1
# T2 construct: gene MGC42105
# NLK = system: NLK
# OSR1 = system: T3, OSR1
# T3 construct: gene OXSR1
# PAK1 = system: PAK1
# PAK2 = system: PAK2
# PAK3 = system: PAK3
# PAK4 = system: PAK4
# PAK6 = system: PAK6
# PAK7 = system: PAK7
# PCTK1 = system: T4, PCTK1
# T4 construct: gene CDK16
# PCTK2 = system: T5, PCTK2
# T5 construct: gene CDK17
# PCTK3 = system: T6, PCTK3
# T6 construct: gene CDK18
# PDGFRA = system: PDGFRA
# 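Further: KINOMEscan kinase panel screen.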
Compound,%Inh (NEK3) [%],%Inh (NEK4) [%],%Inh (NEK5) [%],%Inh (NEK6) [%],%Inh (NEK7) [%],%Inh (NEK9) [%],%Inh (NIK) [%],%Inh (NIM1) [%],%Inh (NLK) [%],%Inh (OSR1) [%],%Inh (PAK1) [%],%Inh (PAK2) [%],%Inh (PAK3) [%],%Inh (PAK4) [%],%Inh (PAK6) [%],%Inh (PAK7) [%],%Inh (PCTK1) [%],%Inh (PCTK2) [%],%Inh (PCTK3) [%],%Inh (PDGFRA) [%]
CSc1nn2c(=O)cc(N3CCOCC3)nc2n1Cc1cccc(Cl)c1Cl [GSK2347225],1,0,18,17,37,47,0,21,21,6,13,13,15,0,0,26,15,0,0,0
Cn1ccc2ncnc(Oc3ccc(NC(=O)Nc4cccnc4)c(Cl)c3)c21,9,0,0,8,0,3,0,0,0,7,17,24,38,1,16,0,19,12,0,91.8
Clc1ccc(-c2cc(-c3c[nH]nc3-c3ccccn3)ccn2)cc1 [GW681251],3,8,36,0,0,2,30,16,11,2,3,0,2,39,1,0,0,0,12,0
Cn1cc(-c2ccc3c(c2)CCN3C(=O)Cc2cccc(C(F)(F)F)c2)c2c(N)ncnc21 [GSK2606414],0,7,0,0,11,8,0,5,0,12,0,0,25,0,0,0,4,0,0,38
FC(F)(F)c1cc(Nc2nccc(-c3c(-c4ccc(Cl)cc4)nn4ncccc34)n2)ccc1Cl [GW829351],2,0,0,0,0,0,4,0,29,0,0,17,0,0,0,0,0,0,0,0
Nc1nc(-c2ccc3c(N)n[nH]c3c2)cc(N2CCC[C@@H](C(=O)Nc3ccccc3)C2)n1.O=C(O)C(F)(F)F.O=C(O)C(F)(F)F [GSK2288359],2,0,13,0,0,15,0,8,0,3,2,0,27,0,0,6,14,8,0,15
Nc1n[nH]c2nnc(-c3ccccc3)cc12 [SB-517389],29,21,27,0,0,7,0,15,36,0,12,8,0,0,0,2,7,20,15,0
COc1ccc(NC(=O)Nc2ccc(C)c(-c3ccc(C(=O)Nc4ccncc4)cc3)c2)cc1 [GSK1398475],10,0,8,0,0,0,0,0,43,0,0,0,3,0,0,9,0,0,0,28
Cn1ccc2ncnc(Nc3ccc(Oc4cccc(Cl)c4)c(Cl)c3)c21,26,11,0,25,4,17,0,0,0,15,18,0,9,19,0,0,24,26,0,26
Cl.Cl.c1ccc(-c2cc3ccncc3cc2OC2CCNCC2)cc1 [GSK1122999],0,2,22,0,4,28,3,12,15,8,15,31,47,0,0,2,2,12,13,0
CS(=O)(=O)CCNCc1ccc(-c2ccc3ncnc(Nc4ccc(OCc5ccccc5)c(Cl)c4)c3c2)o1.Cl [GW574783],0,5,0,0,0,0,100,0,12,0,0,0,7,0,0,0,0,0,0,0
Fc1ccc(Nc2nccc(-c3c(-c4ccc(Cl)cc4)nn4ncccc34)n2)cc1F [GW829058],11,8,13,21,0,5,43,34,70,28,21,24,15,27,34,14,23,0,13,19
Cc1ccc(NC(=O)c2cccc(C#N)c2)cc1-c1ccc(C(=O)Nc2ccncc2)cc1 [GSK1398463],25,18,11,0,0,4,0,8,1,31,16,21,0,0,0,1,2,0,18,86
NC(=O)c1sc(-n2cnc3ccccc32)cc1OCc1ccccc1F [GSK1024306],0,0,0,0,0,0,0,20,1,1,14,16,0,0,0,4,0,0,1,0
COc1ccc(NC(=O)c2ccc(-c3cc(-c4nnc(C)o4)ccc3C)cc2)cc1 [GW595885],5,19,4,0,0,0,0,20,10,14,0,0,0,0,0,0,6,0,24,0
Cc1cc(N2CCC(NS(=O)(=O)c3ccc(F)cc3)CC2)nc(Nc2cccc(C#N)c2)n1.O=C(O)C(F)(F)F [GSK1653537],0,0,0,0,0,0,0,18,35,6,0,19,6,0,0,0,0,0,18,0
COC(=O)c1c(-c2ccccc2)c2cc(Cl)ccc2c(=O)n1Cc1ccc(S(C)(=O)=O)cc1,4,0,0,2,0,0,0,0,0,0,6,0,0,0,0,0,28,3,0,15
CCC(CC)(CC)n1cnc2c(N)ncnc21 [SKF-97620],23,0,0,0,0,0,0,28,17,19,10,51,14,0,0,10,2,0,0,24
Clc1cc(Nc2ncnc3cc[nH]c23)ccc1OCc1ccccn1,22,6,0,16,0,7,0,35,0,2,10,29,39,10,29,7,2,19,19,29
Nc1nc(-c2cccnc2)c(-c2ccnc3ccccc23)s1 [GW684083],2,20,0,0,0,4,29,66,9,11,0,4,20,0,0,0,0,0,11,0
CSc1ccc(NC2=C(c3ccccc3Cl)C(=O)NC2=O)cc1 [SB-342411],0,0,8,0,0,15,0,0,56,2,0,0,14,29,8,15,29,31,67,0
